Test results: PubChem BioAssay AID1159580 (chemical genetic matrix, 2015)
Several values for one entry are separate records, joined by “and”; a condition that tells them apart may be missing. Equal entries are not always repeated. In all, about 5,500 compounds went through this assay and about 2,000 (36%) were called active. Not shown: some 18% with an inconclusive outcome. Rule as the data show it: active = normalized growth mostly below about 0.91 (no sharp cut-off); inconclusive = no clear call, values can overlap the other calls; inactive = mostly above about 0.92. The list shows a part of the results.

Assay: chemical genetic growth profiling, strain panel (AID 1159580);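 also: tested at 20 µM; growth read once vehicle control cultures reached saturation at 30 °C; 1 = growth at the plate median or of vehicle wells; lower values mean less growth of the strain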
Details: growth OD

Measured: normalized growth

CCN(CC)CCOC(=O)c1ccc(N)cc1
inactive: S. cerevisiae deletion strains, locus YJR075W, strain HOC1, hits give low values 1.07 | S. cerevisiae deletion strains, locus YKL009W, strain mrt4, hits give low values 0.978 | S. cerevisiae deletion strains, locus YKL068W, hits give low values 0.987 | S. cerevisiae deletion strains, locus YKL085W, strain MDH1 (second series), hits give low values 0.981 | S. cerevisiae deletion strains, locus YKL085W, strain MDH1, hits give low values 0.981 | S. cerevisiae deletion strains, locus YKL160W, strain elf1, hits give low values 1.01 | S. cerevisiae deletion strains, locus YKL190W, strain CNB1, hits give low values 1.01 | S. cerevisiae deletion strains, locus YKR001C, strain vps1, hits give low values 0.986 | S. cerevisiae deletion strains, locus YKR026C, strain gcn3, hits give low values 0.99 | S. cerevisiae deletion strains, locus YKR091W, strain srl3, hits give low values 0.988 | S. cerevisiae deletion strains, locus YLL001W, strain dnm1, hits give low values 1.02 | S. cerevisiae deletion strains, locus YLL026W, hits give low values 1 | S. cerevisiae deletion strains, locus YLL041C, strain sdh2, hits give low values 0.987 | S. cerevisiae deletion strains, locus YLR027C, strain aat2, hits give low values 0.994 | S. cerevisiae deletion strains, locus YLR039C, strain RIC1, hits give low values 1.03 | S. cerevisiae deletion strains, locus YLR058C, strain SHM2, hits give low values 1.01 | S. cerevisiae deletion strains, locus YLR102C, strain apc9, hits give low values 0.986 | S. cerevisiae deletion strains, locus YLR113W, strain HOG1, hits give low values 1.02 | S. cerevisiae deletion strains, locus YLR221C, strain rsa3, hits give low values 0.958 | S. cerevisiae deletion strains, locus YLR258W, strain gsy2, hits give low values 0.975 | S. cerevisiae deletion strains, locus YLR262C, strain YPT6 (second series), hits give low values 0.991 | S. cerevisiae deletion strains, locus YLR262C, strain YPT6, hits give low values 1.04 | S. cerevisiae deletion strains, locus YLR268W, strain sec22, hits give low values 0.959 | S. cerevisiae deletion strains, locus YLR320W, strain mms22, hits give low values 0.969 | S. cerevisiae deletion strains, locus YLR330W, strain CHS5, hits give low values 1.01 | S. cerevisiae deletion strains, locus YLR342W, strain FKS1 (second series), hits give low values 1 | S. cerevisiae deletion strains, locus YLR342W, strain FKS1, hits give low values 1.02 | S. cerevisiae deletion strains, locus YLR357W, strain rsc2, hits give low values 0.955 | S. cerevisiae deletion strains, locus YLR370C, strain arc18, hits give low values 1.01 | S. cerevisiae deletion strains, locus YLR371W, strain rom2, hits give low values 0.992 | S. cerevisiae deletion strains, locus YLR384C, strain iki3, hits give low values 0.991 | S. cerevisiae deletion strains, locus YLR418C, strain cdc73, hits give low values 0.975 | S. cerevisiae deletion strains, locus YML016C, strain PPZ1, hits give low values 1.01 | S. cerevisiae deletion strains, locus YML032C, strain rad52, hits give low values 0.99 | S. cerevisiae deletion strains, locus YML120C, strain ndi1, hits give low values 0.989 | S. cerevisiae deletion strains, locus YML124C, strain tub3, hits give low values 0.995 | S. cerevisiae deletion strains, locus YMR058W, strain fet3, hits give low values 0.983 | S. cerevisiae deletion strains, locus YMR078C, strain ctf18, hits give low values 0.992 | S. cerevisiae deletion strains, locus YMR125W, strain sto1, hits give low values 0.962 | S. cerevisiae deletion strains, locus YMR129W, hits give low values 0.982 | S. cerevisiae deletion strains, locus YMR205C, strain PFK2, hits give low values 1 | S. cerevisiae deletion strains, locus YMR223W, strain ubp8, hits give low values 0.997 | S. cerevisiae deletion strains, locus YMR231W, strain pep5, hits give low values 0.997 | S. cerevisiae deletion strains, locus YMR263W, strain SAP30, hits give low values 1.01 and 0.982 | S. cerevisiae deletion strains, locus YMR307W, strain GAS1, hits give low values 0.975 and 0.992 | S. cerevisiae deletion strains, locus YNL067W, strain RPL9B, hits give low values 1.01 | S. cerevisiae deletion strains, locus YNL071W, strain lat1, hits give low values 0.966 | S. cerevisiae deletion strains, locus YNL128W, strain TEP1, hits give low values 1.01 | S. cerevisiae deletion strains, locus YNL153C, strain GIM3, hits give low values 1.01 and 0.998 | S. cerevisiae deletion strains, locus YNL175C, strain NOP13, hits give low values 0.991 | S. cerevisiae deletion strains, locus YNL183C, strain NPR1, hits give low values 1 | S. cerevisiae deletion strains, locus YNL197C, strain WHI3, hits give low values 0.986 | S. cerevisiae deletion strains, locus YNL209W, strain ssb2, hits give low values 0.975 | S. cerevisiae deletion strains, locus YNL224C, strain SQS1, hits give low values 0.998 | S. cerevisiae deletion strains, locus YNL233W, strain BNI4, hits give low values 1.01 | S. cerevisiae deletion strains, locus YNL248C, strain rpa49, hits give low values 0.938 | S. cerevisiae deletion strains, locus YNL250W, strain rad50, hits give low values 0.986 | S. cerevisiae deletion strains, locus YNL271C, strain bni1, hits give low values 0.985 | S. cerevisiae deletion strains, locus YNL298W, strain CLA4, hits give low values 0.99 | S. cerevisiae deletion strains, locus YNL307C, strain MCK1, hits give low values 0.986 | S. cerevisiae deletion strains, locus YNL322C, strain KRE1 (second series), hits give low values 0.986 | S. cerevisiae deletion strains, locus YNL322C, strain KRE1, hits give low values 1 and 0.981 | S. cerevisiae deletion strains, locus YNR049C, strain mso1, hits give low values 0.975 | S. cerevisiae deletion strains, locus YNR052C, strain pop2, hits give low values 0.988 | S. cerevisiae deletion strains, locus YOL006C, strain TOP1, hits give low values 1.04 | S. cerevisiae deletion strains, locus YOL012C, strain htz1 0.92 | S. cerevisiae deletion strains, locus YOL147C, strain pex11, hits give low values 0.988 | S. cerevisiae deletion strains, locus YOR001W, strain rrp6, hits give low values 1.01 | S. cerevisiae deletion strains, locus YOR061W, strain CKA2, hits give low values 1.01 | S. cerevisiae deletion strains, locus YOR069W, strain VPS5, hits give low values 1.01 | S. cerevisiae deletion strains, locus YOR070C, strain gyp1, hits give low values 0.996 | S. cerevisiae deletion strains, locus YOR080W, strain dia2, hits give low values 0.996 | S. cerevisiae deletion strains, locus YOR083W, strain WHI5 (second series), hits give low values 0.979 | S. cerevisiae deletion strains, locus YOR083W, strain WHI5, hits give low values 1 | S. cerevisiae deletion strains, locus YOR106W, strain vam3, hits give low values 1.02 | S. cerevisiae deletion strains, locus YOR136W, strain idh2, hits give low values 0.996 | S. cerevisiae deletion strains, locus YOR144C, strain elg1, hits give low values 0.994 | S. cerevisiae deletion strains, locus YOR184W, strain ser1, hits give low values 0.991 | S. cerevisiae deletion strains, locus YOR231W, strain MKK1, hits give low values 1.02 | S. cerevisiae deletion strains, locus YOR265W, strain rbl2, hits give low values 0.985 | S. cerevisiae deletion strains, locus YOR270C, strain vph1, hits give low values 0.983 | S. cerevisiae deletion strains, locus YOR290C, strain snf2, hits give low values 0.946 | S. cerevisiae deletion strains, locus YOR316C, strain cot1, hits give low values 0.992 | S. cerevisiae deletion strains, locus YPL051W, strain arl3, hits give low values 0.997 | S. cerevisiae deletion strains, locus YPL055C, strain LGE1, hits give low values 1.03 | S. cerevisiae deletion strains, locus YPL078C, strain atp4, hits give low values 1.02 | S. cerevisiae deletion strains, locus YPL106C, strain sse1, hits give low values 0.929 | S. cerevisiae deletion strains, locus YPL240C, strain hsp82, hits give low values 0.991 | S. cerevisiae deletion strains, locus YPL241C, strain CIN2, hits give low values 0.993 | S. cerevisiae deletion strains, locus YPL256C, strain CLN2, hits give low values 1.04 | S. cerevisiae deletion strains, locus YPR119W, strain clb2, hits give low values 0.986 | S. cerevisiae deletion strains, locus YPR141C, strain kar3, hits give low values 0.989 | S. cerevisiae deletion strains, locus YPR163C, strain tif3, hits give low values 0.994 | S. cerevisiae deletion strains, locus YPR167C, strain met16, hits give low values 0.991 | S. cerevisiae deletion strains, strain wtn01, hits give low values 0.996 | S. cerevisiae strains, strain wild type, hits give low values 1.01
